Experimental findings from PubChem BioAssay (Tox21) are described below.

Experiment [1] can be described thus: qHTS assay to identify small molecule agonists of the constitutive androstane receptor (CAR) signaling pathway - cell viability counter screen (AID 1224836). Also: nearly all actives have a fitted effect of over 45% in size. Also: potency is read from the fitted curve at half-maximal effect. The method, boiled down:
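Multiplexed viability check: HepG2-CYP2B6-hCAR cells, 15-point compound dosing, 0.75 uM PK11195 final, 23 h at 37 C, CellTiter-Fluor fluorescence.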
For orientation: Quantitative high-throughput screening tests each substance at several concentrations.

The nature of experiment [2]: qHTS assay to identify small molecule antagonists of the estrogen related receptor signaling pathway with the pleiotropic PPARgamma coactivator (PGC) from Tox21 10K library - cell viability counter screen (AID 1224840; active = well fitted cell-killing curve with a large enough effect in the repeat runs, not every such curve was filed as active; also: nearly all actives have a fitted effect of over 40% in size). The method, boiled down: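 Viability counter screen, PGC/ERR cells: 17.5 h compound exposure at 37 C, CellTiter-Fluor fluorescence endpoint.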
Experiment [3] deals with Thyrotropin receptor (Homo sapiens) (UniProt P16473). The experiment can be described thus: qHTS assay to identify small molecule agonists of the thyroid stimulating hormone receptor (TSHR) signaling pathway (AID 1224843; calls by dose curve; also: nearly all actives have a fitted effect of over 45% in size). The method, boiled down:
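Agonist-mode screen: TSHR HEK293 cells received test chemicals for half an hour at room temperature, then HTRF cAMP detection reagents for one hour prior to fluorescence measurement. Each chemical ran as a 15-concentration series, triplicated.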

Experiment [4] is described as follows: qHTS assay to identify small molecule agonists of the hypoxia (HIF-1) signaling pathway - cell viability counter screen (AID 1224844; calls by dose curve; also: nearly all actives have a fitted effect of over 50% in size). The method, boiled down:
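Same wells as the HIF-1 reporter screen; ME-180 cells carrying HRE-bla, 17 hr treatment at 37C; CellTiter-Glo luminescence read after 30 min at room temperature.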

The nature of experiment [5]: qHTS assay to identify small molecule agonists of H2AX (AID 1224845; active = well fitted activation curve with a large enough effect in the signal ratio in the repeat runs, not every such curve was filed as active; the % refers to the signal ratio). The method, boiled down:
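Wild-type CHO-K1 cells, plated overnight, exposed 3hr at 37C to 15 concentrations (0.76% DMSO final). Lysed, then HTRF anti-pH2AX (S139) cryptate and anti-H2AX-d2 antibodies, 24 hr room temperature; 665/620 nm emission read.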

The nature of experiment [6]: qHTS assay to identify small molecule agonists of the hypoxia (HIF-1) signaling pathway (AID 1224846; active = well fitted activation curve with a large enough effect in the signal ratio in the repeat runs, not every such curve was filed as active; the % refers to the signal ratio). The method, boiled down:
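In ME-180 cells bearing an HRE-bla construct, 17 h treatment with DMSO-dissolved compounds at 37C was followed by CCF4-AM loading to quantify reporter induction.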

Experiment [7] in a line: qHTS assay to identify small molecule agonists of H2AX - cell viability counter screen (AID 1224847; calls by dose curve; also: top concentration of the series differs between compounds; nearly all actives have a fitted effect of over 30% in size). The method, boiled down:
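After overnight plating of 1000 CHO-K1 cells per well, a 15-concentration compound series was applied for 3 hr at 37C. Luminescence from CellTiter-Glo, read following 30 min at room temperature, reflected cell viability.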

Experiment [8] is described as follows: qHTS RealTime-Glo MT Cell Viability Assay in HEK293 cells - 32 hour (AID 1224868). Also: top concentration of the series differs between compounds; nearly all actives have a fitted effect of over 50% in size. The method, boiled down:
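HEK293 cells were seeded at 600 cells/well together with NanoLuc luciferase and cell-permeant prosubstrate, preincubated 5 h at 37 C/5% CO2, then given compound in DMSO by pintool. Luminescence from viable-cell prosubstrate reduction was read repeatedly over 40 h.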

Experiment [9] can be described thus: A CellTox Green Cytotoxicity Assay to monitor cytotoxicity in HEK293 cells - 0 hour (AID 1224869). Also: nearly all actives have a fitted effect of over 50% in size. The method, boiled down: (§1)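 Homogeneous no-lysis format: HEK293 cell suspension mixed with CellTox Green reagent, seeded, incubated 5 h at 37 C/5% CO2, then dosed by pintool with compound in DMSO.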
Experiment [10] can be described thus: qHTS RealTime-Glo MT Cell Viability Assay in HepG2 cells - 40 hour (AID 1224870). Also: nearly all actives have a fitted effect of over 50% in size. The method, boiled down:
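HepG2 cells (600/well) mixed with RealTime-Glo MT reagent, settled 5 h at 37 C/5% CO2 before compound addition. Nonlytic NanoLuc luminescence from viable-cell prosubstrate reduction read repeatedly during 40 h treatment at 37 C.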

Experiment [11] is described as follows: A CellTox Green Cytotoxicity Assay to monitor cytotoxicity in HEK293 cells - 40 hour (AID 1224871). Also: nearly all actives have a fitted effect of over 45% in size. The method, boiled down:
as §1

Experiment [12] is described as follows: qHTS assay to identify small molecule antagonists of the constitutive androstane receptor (CAR) signaling pathway - cell viability counter screen (AID 1224837). Also: nearly all actives have a fitted effect of over 45% in size. Also: potency is read from the fitted curve at half-maximal effect. The method, boiled down:
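In quantitative HTS format, compounds at 15 concentrations were applied to HepG2 cells double-transfected with hCAR and CYP2B6-2.2kb under 50 nM CITCO stimulation; live-cell protease activity was read after 23 hr via CellTiter-Fluor.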

For experiment [13], the target named is Nuclear receptor subfamily 1 group I member 3 (Homo sapiens) (UniProt Q14994). Kind of experiment: qHTS assay to identify small molecule antagonists of the constitutive androstane receptor (CAR) signaling pathway (AID 1224838). Also: nearly all actives have a fitted effect of over 40% in size. The method, boiled down:
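CITCO-stimulated (50 nM final) HepG2 cells stably transfected with hCAR and CYP2B6-2.2kb luciferase were exposed to compounds at 15 concentrations for 24 h at 37 C/5% CO2. A luciferase reagent was added and luminescence recorded after 30 min.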

A short description of experiment [14]: qHTS assay to identify small molecule antagonists of the estrogen related receptor signaling pathway with the pleiotropic PPARgamma coactivator (PGC) from Tox21 10K library (AID 1224841; call rule not given here). The method, boiled down:
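In the PGC/ERR line, DMSO solutions of test chemicals are pin-delivered to 2,000 cells/well six hours after dispensing. Following eighteen hours' incubation, One-Glo reagent is added and luminescence recorded.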

Experiment [15] is described as follows: qHTS assay to identify small molecule agonists of the estrogen related receptor signaling pathway with the pleiotropic PPARgamma coactivator (PGC) from Tox21 10K library (AID 1224842). Also: nearly all actives have a fitted effect of over 15% in size. The method, boiled down:
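PGC/ERR reporter cell line, 2,000 cells per well, incubated 6 h at 37 C before 23 nL compound in DMSO was added. After 18 h at 37 C, One-Glo luminescence read following 30 min at room temperature.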

Experiment [16] in a line: qHTS assay to identify small molecule antagonists of the estrogen related receptor (ERR) signaling pathway from Tox21 library (AID 1224848). Also: nearly all actives have a fitted effect of over 50% in size. The method, boiled down:
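Quantitative high-throughput format: ERR reporter cells (2,000/well) pre-incubated 6 h, treated 18 h at 37 C with compounds in DMSO alongside positive and negative controls, then read by ONE-Glo luminescence.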

Experiment [17] can be described thus: qHTS assay to identify small molecule agonists of the estrogen related receptor (ERR) signaling pathway from Tox21 library (AID 1224849; calls by dose curve; also: nearly all actives have a fitted effect of over 15% in size). To be noted: ERR reporter cell line, ONE-Glo luciferase, 18 h; at 92.4 µM (top of the series) unless noted. The method, boiled down: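 Reporter cells (ERR, NTP source) treated with Tox21 10K compounds 18 h, 37 C. Readout: ONE-Glo luminescence, 30 min RT.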

Experiment [18] can be described thus: qHTS RealTime-Glo MT Cell Viability Assay in HepG2 cells - 24 hour (AID 1224867). Also: nearly all actives have a fitted effect of over 50% in size. The method, boiled down: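 HepG2 cells were seeded at 600 cells/well together with NanoLuc luciferase and a cell-permeant prosubstrate, preincubated 5 h at 37 C/5% CO2, then pin-dosed with compounds in DMSO. Nonlytic luminescence from viable cells was read at each time point.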

For experiment [19], the target named is Nuclear receptor subfamily 1 group I member 3 (Homo sapiens) (UniProt Q14994). The experiment can be described thus: qHTS assay to identify small molecule agonists of the constitutive androstane receptor (CAR) signaling pathway (AID 1224839).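 Also: HepG2 cells stably carrying human CAR and a CYP2B6 luciferase reporter; nearly all actives have a fitted effect of over 15% in size.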 The method, boiled down:
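Using human hepatoma HepG2 cells engineered with hCAR and a CYP2B6-2.2kb reporter, 15-concentration compound series were incubated 24 h alongside PK11195 at 0.75 uM final, with luminescence quantified afterwards.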

In experiment [20] the target is Luciferin 4-monooxygenase (Photinus pyralis) (UniProt P08659). Kind of experiment: qHTS assay to identify small molecule inhibitors of firefly luciferase (AID 1224835). Also: nearly all actives have a fitted effect of over 25% in size. The method, boiled down:
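Biochemical qHTS: compounds run as interplate titrations against purified firefly enzyme, with D-luciferin and ATP each at its KM concentration. Light output recorded by CCD imaging.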

Values without a mark were called inactive. Inconclusive results are not listed. The source made the active and inactive calls. Unless noted, calls follow the shape of the dose curve; as a rule, active = well fitted curve in the direction sought with a large enough effect in the repeat runs; inconclusive = weak or mixed curves; inactive = no such curve, though single readings can be large; an effect the other way counts as inactive or inconclusive.
% is scaled to controls: 0 for no effect and ±100 for the full control effect.

Sequence of Nuclear receptor subfamily 1 group I member 3 (Homo sapiens) (Q14994 whole entry, looked up): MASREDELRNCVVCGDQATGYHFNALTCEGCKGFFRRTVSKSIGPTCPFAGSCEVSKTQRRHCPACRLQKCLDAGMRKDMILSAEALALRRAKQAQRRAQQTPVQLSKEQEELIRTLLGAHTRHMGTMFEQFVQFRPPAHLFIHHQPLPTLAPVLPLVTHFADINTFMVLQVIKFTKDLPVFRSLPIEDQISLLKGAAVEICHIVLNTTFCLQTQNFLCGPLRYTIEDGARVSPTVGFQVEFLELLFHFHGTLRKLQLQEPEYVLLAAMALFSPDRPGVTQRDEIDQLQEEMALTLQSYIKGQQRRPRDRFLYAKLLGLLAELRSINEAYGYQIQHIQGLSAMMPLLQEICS
Sequence of Thyrotropin receptor (Homo sapiens) (P16473 whole entry, looked up): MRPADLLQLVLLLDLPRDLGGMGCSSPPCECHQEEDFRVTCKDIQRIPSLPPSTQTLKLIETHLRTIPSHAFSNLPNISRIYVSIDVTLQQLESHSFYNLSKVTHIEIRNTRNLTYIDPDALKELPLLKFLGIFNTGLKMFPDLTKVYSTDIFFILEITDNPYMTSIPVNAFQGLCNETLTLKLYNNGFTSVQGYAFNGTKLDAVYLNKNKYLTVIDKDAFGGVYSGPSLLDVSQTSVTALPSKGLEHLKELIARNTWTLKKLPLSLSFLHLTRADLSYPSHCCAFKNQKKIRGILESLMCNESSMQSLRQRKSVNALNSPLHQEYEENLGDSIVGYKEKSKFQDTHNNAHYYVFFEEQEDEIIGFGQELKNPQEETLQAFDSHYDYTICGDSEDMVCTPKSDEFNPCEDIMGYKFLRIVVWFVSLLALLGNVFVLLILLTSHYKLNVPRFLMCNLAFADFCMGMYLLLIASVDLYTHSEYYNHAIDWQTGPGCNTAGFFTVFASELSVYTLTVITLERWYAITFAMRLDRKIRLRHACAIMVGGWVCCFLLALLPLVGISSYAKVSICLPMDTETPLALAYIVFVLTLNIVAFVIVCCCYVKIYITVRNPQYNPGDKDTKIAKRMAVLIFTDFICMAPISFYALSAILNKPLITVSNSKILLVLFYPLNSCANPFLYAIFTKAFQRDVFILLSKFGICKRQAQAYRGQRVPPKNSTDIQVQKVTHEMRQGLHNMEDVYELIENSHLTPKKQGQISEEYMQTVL
Sequence of Luciferin 4-monooxygenase (Photinus pyralis) (P08659 whole entry, looked up): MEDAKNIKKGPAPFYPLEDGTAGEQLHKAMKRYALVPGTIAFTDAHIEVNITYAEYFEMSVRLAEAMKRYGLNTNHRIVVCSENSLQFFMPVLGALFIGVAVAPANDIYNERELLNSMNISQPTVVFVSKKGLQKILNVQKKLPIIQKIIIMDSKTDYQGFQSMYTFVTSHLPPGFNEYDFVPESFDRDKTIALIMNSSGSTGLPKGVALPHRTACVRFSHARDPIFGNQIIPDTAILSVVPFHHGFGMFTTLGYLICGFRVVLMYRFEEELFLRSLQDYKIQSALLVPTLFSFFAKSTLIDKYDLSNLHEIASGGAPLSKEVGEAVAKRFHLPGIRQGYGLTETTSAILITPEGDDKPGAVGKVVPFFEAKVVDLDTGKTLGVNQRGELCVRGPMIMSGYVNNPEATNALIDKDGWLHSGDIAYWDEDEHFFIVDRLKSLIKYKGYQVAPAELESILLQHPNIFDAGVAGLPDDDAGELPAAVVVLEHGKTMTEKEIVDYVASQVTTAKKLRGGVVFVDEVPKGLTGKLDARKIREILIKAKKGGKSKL

For `NCCN1CCOCC1`, the Potency result in experiment [1], in experiment [3], in experiment [7], in experiment [8] and in experiment [11] was “inactive” throughout. For the same compound, the result in experiment [2], in experiment [4], in [5], in experiment [6], in experiment [9] and in experiment [10] was inactive.
Consider `O=C(NCCc1c[nH]c2ccccc12)c1cccnc1`, for which the Potency entry in experiment [12], in [3], in [7], in [8] and in [11] was “inactive” throughout. Moreover, the outcome in experiment [2], in experiment [4], in experiment [5], in experiment [6] and in [9] was inactive.
Regarding `Nc1ccc([N+](=O)[O-])c(N)c1`, the Potency is 53.1 µM (active) in experiment [1] and 47.3 µM (active) in [12]. In addition, the compound was classed as inactive in experiment [13], in [15], in experiment [4], in experiment [5], in [6] and in experiment [10]. Besides, the Potency result in [14], in experiment [7], in experiment [16], in experiment [8] and in [11] was “inactive” each time. Further, in [17], the activity change, positive = activation is 5.15%.
With `COc1ccc(-c2cc(=O)c3c(O)cc(O[C@@H]4O[C@H](CO[C@@H]5O[C@@H](C)[C@H](O)[C@@H](O)[C@H]5O)[C@@H](O)[C@H](O)[C@H]4O)cc3o2)cc1O`, the Potency result in [1], in experiment [12], in [7], in [8] and in experiment [11] was “inactive” in each case. The compound was called inactive in experiment [2], in [15], in experiment [4], in experiment [6], in experiment [18] and in experiment [10]. Moreover, the activity change, positive = activation in experiment [17] is -13.8% [at 42.5 µM].
On to `O=C1c2ccccc2C(=O)c2cc(S(=O)(=O)O)ccc21`, for which the Potency entry in [1], in experiment [12], in [19], in experiment [3], in experiment [7] and in experiment [11] was “inactive” throughout. Also, the outcome in experiment [13], in experiment [2], in experiment [4], in experiment [5], in experiment [6] and in experiment [18] was inactive. Further, in [10], the outcome was inactive.
`N[C@@H](CCC(=O)Nc1ccc([N+](=O)[O-])cc1)C(=O)O`: the Potency entry in experiment [20], in experiment [19], in [14], in experiment [7], in experiment [16] and in experiment [8] was “inactive” each time. The Potency result in experiment [11] is “inactive”. In addition, the compound was classed as inactive in experiment [2], in experiment [15], in experiment [4], in experiment [5], in [6] and in experiment [18]. In addition, the compound was called inactive in experiment [9] and in [10]. Also, the activity change, positive = activation in experiment [17] is -15.8%.
For `CC(C)C(=O)OCCc1ccccc1`, the Potency result in [1], in [12], in [3], in experiment [7] and in [8] was “inactive” throughout. In addition, the outcome in [2], in experiment [4], in experiment [5], in experiment [6], in experiment [18] and in experiment [10] was inactive.
As for `CC(=O)OC(C)OC(=O)C(C)c1ccc(-c2ccccc2)c(F)c1` (configuration not stated), the Potency result in experiment [1], in experiment [12], in experiment [19], in experiment [3], in experiment [7] and in [8] was “inactive” throughout. In addition, the Potency result in experiment [11] was “inactive”. Besides, the compound was called inactive in experiment [2], in experiment [4], in experiment [5], in experiment [6], in experiment [18] and in experiment [9]. In [10], the compound was called inactive.
In the case of `O=C1c2ccccc2C(=O)C1c1ccccc1`, the Potency result in experiment [1], in experiment [19], in experiment [3], in experiment [7], in experiment [8] and in experiment [11] was “inactive” in each case. For the same compound, the call in experiment [13], in experiment [2], in experiment [4], in experiment [5] and in [18] was inactive.
